“And” between values parts separate entries of the source, which are not always exact repeats. Identical values can stand only once. Inconclusive results are not listed. More than one record can exist for a structure, and the calls need not agree. The source made the active and inactive calls.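 Rule for the calls, unless noted: active = mean z-score across replicates of 1.96 or higher in either the MELAS or the Rieske mutant cell line; inactive = the rest.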
What was measured:
[1] = viability loss in pontine glioma line – cell-based, SU-DIPG-XXV, MIPE5.0, CellTiter-Glo, qHTS, dose response (AID 1347065; cut-off not given, nearly all actives have AC50 up to about 26 µM;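 note: cells exposed to compound for 48 hours before ATP readout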); settings: CellTiter-Glo ATP luminescence
[2] = growth inhibition of DIPG cells – cell-based, MIPE4.0 library, CellTiter-Glo luminescence, qHTS (AID 1347066; cut-off not given, nearly all actives have AC50 up to about 30 µM;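 note: cells exposed to compound for 48 hours before readout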); settings: SU-DIPG-VI viability, CellTiter-Glo ATP luminescence
[3] = JHH-DIPG-1 glioma cell viability, MIPE5.0 library, CellTiter-Glo luminescence, qHTS (AID 1347067; cut-off not given, nearly all actives have AC50 up to about 26 µM;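 note: cells exposed to compound for 48 hours before readout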); settings: JHH-DIPG-1 glioma viability, CellTiter-Glo ATP luminescence
[4] = growth inhibition of DIPG cells – cell-based, MIPE5.0 library, qHTS (AID 1347068; cut-off not given, nearly all actives have IC50 up to about 30 µM;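 for IC50: cells exposed to compound for 48 hours before viability readout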); settings: SU-DIPG-XXV viability
[5] = MELAS cybrid and Rieske KO viability enhancers – cell-based, MELAS cybrids, Rieske KO mouse fibroblasts, CellTiter-Glo, primary screen (AID 1508586); settings: low glucose;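 note: z relative to plate mean and SD of compound and empty wells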
[6] = target: NAD(+) hydrolase SARM1 (Homo sapiens) (UniProt Q6SZW1); assay: blocking NAD cleavage by SARM1 SAM-TIR – cell lysate, NAD-Glo luminescence (AID 1508614;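 active = compound whose remaining NAD level is above about 45 nM, limit read from the data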;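 note: higher remaining NAD means stronger inhibition of SARM1 NADase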); settings: SAM-TIR HEK293T lysate NADase, at 1 µM, stronger effect = higher value
Sequence of NAD(+) hydrolase SARM1 (Homo sapiens) (Q6SZW1 whole entry, looked up, the tested form may be a part): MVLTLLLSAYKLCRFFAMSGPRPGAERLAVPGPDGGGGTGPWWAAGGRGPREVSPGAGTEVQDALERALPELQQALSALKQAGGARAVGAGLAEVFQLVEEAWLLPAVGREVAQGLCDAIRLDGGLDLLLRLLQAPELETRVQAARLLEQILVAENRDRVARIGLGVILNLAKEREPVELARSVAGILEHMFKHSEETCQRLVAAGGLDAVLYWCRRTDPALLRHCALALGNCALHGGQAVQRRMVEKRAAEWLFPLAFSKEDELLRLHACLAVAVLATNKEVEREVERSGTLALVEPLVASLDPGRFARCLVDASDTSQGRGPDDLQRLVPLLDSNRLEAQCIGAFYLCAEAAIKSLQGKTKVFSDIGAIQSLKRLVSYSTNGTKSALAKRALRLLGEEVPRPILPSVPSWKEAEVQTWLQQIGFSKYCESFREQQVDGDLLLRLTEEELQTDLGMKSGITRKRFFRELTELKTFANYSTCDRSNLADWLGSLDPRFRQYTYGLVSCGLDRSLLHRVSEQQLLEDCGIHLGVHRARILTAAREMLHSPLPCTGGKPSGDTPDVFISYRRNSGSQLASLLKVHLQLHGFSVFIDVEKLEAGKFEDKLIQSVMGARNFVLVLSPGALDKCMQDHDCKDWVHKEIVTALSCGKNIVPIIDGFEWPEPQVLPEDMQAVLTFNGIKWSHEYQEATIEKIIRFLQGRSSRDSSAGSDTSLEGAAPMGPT

[7] = target: Mitogen-activated protein kinase 7 (Homo sapiens) (UniProt Q13164); assay: Gal4-ERK5 driven luciferase induction – cell-based, HTS, primary screen (AID 1508626;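 active = luciferase signal above three times the same-plate solvent-only control wells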;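 note: luciferase driven by Gal4-ERK5 fusion binding five Gal4 sites before minimal TATA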); settings: HeLa Gal4-ERK5 transactivation, 18 h, at 5 µM, stronger effect = higher value
Sequence of Mitogen-activated protein kinase 7 (Homo sapiens) (Q13164 whole entry, looked up, the tested form may be a part): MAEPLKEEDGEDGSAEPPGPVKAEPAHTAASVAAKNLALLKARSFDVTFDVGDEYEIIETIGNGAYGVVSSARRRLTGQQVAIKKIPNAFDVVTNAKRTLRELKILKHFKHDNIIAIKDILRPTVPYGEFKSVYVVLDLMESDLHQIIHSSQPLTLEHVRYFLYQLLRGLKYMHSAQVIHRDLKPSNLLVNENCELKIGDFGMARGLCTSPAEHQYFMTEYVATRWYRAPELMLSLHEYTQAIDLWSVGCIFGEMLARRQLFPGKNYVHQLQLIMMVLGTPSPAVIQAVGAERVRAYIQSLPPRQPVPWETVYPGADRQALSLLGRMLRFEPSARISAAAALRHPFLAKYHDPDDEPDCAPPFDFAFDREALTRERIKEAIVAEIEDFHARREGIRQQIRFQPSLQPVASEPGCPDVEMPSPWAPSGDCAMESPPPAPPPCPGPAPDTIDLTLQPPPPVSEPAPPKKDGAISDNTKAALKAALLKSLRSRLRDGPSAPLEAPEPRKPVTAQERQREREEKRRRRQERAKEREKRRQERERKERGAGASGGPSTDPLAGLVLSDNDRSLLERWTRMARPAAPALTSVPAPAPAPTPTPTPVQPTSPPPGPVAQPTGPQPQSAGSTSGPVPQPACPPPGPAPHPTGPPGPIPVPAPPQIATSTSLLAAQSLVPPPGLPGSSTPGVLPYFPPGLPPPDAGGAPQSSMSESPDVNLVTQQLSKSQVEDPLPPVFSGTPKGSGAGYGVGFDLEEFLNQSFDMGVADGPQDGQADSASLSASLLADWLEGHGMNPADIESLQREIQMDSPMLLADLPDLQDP

[8] = galactose survival enhancers in mitochondrial complex I cybrids – cell-based, galactose medium, ATP luminescence, primary screen (AID 1645843;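 active = z-score of at least 1.8 in each of two replicates, scored against plate mean and spread of sample wells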;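 note: positive z means more ATP and so rescue of galactose-driven cybrid death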); settings: complex I mutant cybrid cells, 72 h, stronger effect = higher value
[9] = chitosan synthesis blockers in C. neoformans – flow cytometry, Cibacron Brilliant Red staining (AID 1347148; call rule not given here;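 note: compound exposure lasted three days at 37 degrees C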); settings: Cryptococcus neoformans chitosan, stronger effect = lower value; at 10 µM unless noted
[10] = blockers of cellular phospholipid synthesis – cell-based, LOPAC library, screen 4, primary screen (AID 1347384; call rule not given here); settings: animal cells, phospholipid biosynthesis inhibition screen; at 10 µM
[11] = compounds altering HSF1 focus formation in cells – imaging, Selleck Cancer Library (AID 1347162; in the data active = plate-normalised HSF1 focus index below about 0.46); settings: human cells, HSF1 nuclear foci imaging, at 10 µM; SSMD: measured here: HSF1 foci SSMD mean; cell count: measured here: cell number; plate-normalised HSF1 focus index: stronger effect = lower value
[12] = MELAS cybrid survival, CellTiter-Glo 48 h, stronger effect = higher value
[13] = Rieske KO mouse fibroblast survival, CellTiter-Glo 72 h

Compound	outcome [1]	AC50 [2]	outcome [3]	outcome [4]	z-score [5, 12]	z-score [5, 13]	remaining NAD [6]	luciferase signal [7]	z-score [8]	outcome [2]	fold fluorescence [9]	outcome [10]	AC50 [1]	AC50 [3]	IC50 [4]	SSMD [11]	cell count [11]	plate-normalised HSF1 focus index [11]
CCCc1nc(C)c2c(=O)[nH]c(-c3cc(S(=O)(=O)N4CCN(CC)CC4)ccc3OCC)nn12	inactive	8330 nM (active)	inactive	inactive	-0.282 (inactive) and 1.61 (inactive) and 1.47 (inactive)	-1.38 and 1.33 and 1.06	18 nM (inactive)	60 AU (inactive)	0.68 (inactive) and 0.485 (inactive)	–	–	–	–	–	–	–	–	–
CCOC(=O)C(C)(C)Oc1ccc(Cl)cc1	inactive	–	inactive	inactive	0.307 (inactive) and -1.09 (inactive)	-0.506 and -1.36	10 nM (inactive)	44 AU (inactive)	0.15 (inactive) and 0.675 (inactive)	inactive	5.04 (inactive)	inactive	–	–	–	–	–	–
Cc1cnc(NC(=O)C2=C(O)c3ccccc3S(=O)(=O)N2C)s1	inactive	–	inactive	inactive	-0.282 (inactive) and 0.497 (inactive) and -0.212 (inactive)	0.842 and 0.0996 and -0.732	10 nM (inactive)	52 AU (inactive)	1.35 (inactive) and 0.585 (inactive) and 0.515 (inactive)	inactive	–	inactive	–	–	–	–	–	–
NC[C@H](O)c1ccc(O)c(O)c1	inactive	–	inactive	inactive	-0.303 (inactive) and 0.0574 (inactive) and -0.946 (inactive)	-0.266 and 0.00809 and -1.27	10 nM (inactive)	60 AU (inactive)	-1.45 (inactive) and -1.61 (inactive) and -1.02 (inactive)	inactive	–	inactive	–	–	–	–	–	–
COc1ccc(CCN(C)CCCC(C#N)(c2ccc(OC)c(OC)c2)C(C)C)cc1OC (stereo not given)	inactive	–	inactive	inactive	-1.23 (inactive) and 0.18 (inactive) and -0.391 (inactive)	-2.03 and 0.282 and -0.248	10 nM (inactive)	96 AU (inactive)	–	inactive	–	inactive	–	–	–	–	–	–
COc1cccc2c1C(=O)c1c(O)c3c(c(O)c1C2=O)C[C@@](O)(C(=O)CO)C[C@@H]3O[C@H]1C[C@H](N)[C@H](O)[C@H](C)O1	–	2350 nM (active)	–	–	0.616 (inactive) and 7.1 (active)	-1.64 and -0.526	10 nM (inactive)	32 AU (inactive)	-0.63 (inactive) and -2.04 (inactive)	–	–	–	1180 nM (active)	1050 nM (active)	7420 nM (active)	-18.3	7010	0.0593 (active)
CN1C(C(=O)Nc2ccccn2)=C(O)c2sccc2S1(=O)=O	inactive	–	inactive	inactive	-0.378 (inactive) and 0.116 (inactive) and -0.742 (inactive)	0.123 and -0.0171 and -1.25	10 nM (inactive)	180 AU (inactive)	-0.07 (inactive)	inactive	–	–	–	–	–	–	–	–
CC(=O)Oc1ccccc1C(=O)O	inactive	–	inactive	inactive	-0.282 (inactive) and -0.31 (inactive) and 0.455 (inactive)	0.817 and -0.843 and -0.759	10 nM (inactive)	92 AU (inactive)	0.51 (inactive) and 0.115 (inactive)	inactive	–	inactive	–	–	–	–	–	–

Source: PubChem BioAssay
